BoNT-F LC inh: BoNT/F light chain protease inhibitors, primary screen, biochemical, flow cytometry, MLPCN library | AID 588497, 2011 | Botulinum neurotoxin type F light chain protease (Clostridium botulinum) | inhibition, % at 10 µM | Multiplex microsphere protease cleavage assay | actives 0.22% (n = 360,000); in the data active = inhibition above about 35%, passing the limit was not always enough; inconclusive = no clear call, values can overlap the other calls; also: plate controls were buffer without enzyme for full effect and enzyme alone for no effect
Autofluor counter: counter-screen for toxin protease inhibitors: compound fluorescence. fluorescence intensity (concentration not given with the values). actives 3.1% (n = 360,000). compound autofluorescence counterscreen, microsphere flow cytometry; hits give high values. AID 624483; in the data active = fluorescence intensity above about 16000; inconclusive = no clear call, values can overlap the other calls
MazEF act: activators of E. coli MazEF toxin-antitoxin RNase, primary screen, biochemical, fluorescence, uHTS; FAM/BHQ RNA-DNA oligo cleavage fluorescence, 5 h; Endoribonuclease toxin MazF (Escherichia coli (strain K12)), P0AE70; actives 0.32% (n = 350,000); activation, % at 20 µM; in the data active = activation above about 50%
Target sequence (P0AE70 whole entry, looked up): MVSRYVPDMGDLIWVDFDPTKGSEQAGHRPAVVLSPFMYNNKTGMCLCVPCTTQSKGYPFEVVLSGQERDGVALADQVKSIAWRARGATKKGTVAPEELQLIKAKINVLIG
VHR inh abs: VHR1 phosphatase inhibitors, primary screen, biochemical, absorbance, uHTS; actives 0.52% (n = 290,000); inhibition, % at 13.3 µM; recombinant VHR phosphatase, pNPP absorbance; in the data active = inhibition above about 50%
Target sequence (P51452 whole entry, looked up): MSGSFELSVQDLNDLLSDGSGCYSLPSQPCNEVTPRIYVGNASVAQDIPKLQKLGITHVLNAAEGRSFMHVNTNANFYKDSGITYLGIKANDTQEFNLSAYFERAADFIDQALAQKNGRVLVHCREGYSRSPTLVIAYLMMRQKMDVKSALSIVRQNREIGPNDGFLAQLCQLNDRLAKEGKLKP
BoNT-A LC inh2: BoNT/A light chain protease inhibitors, primary screen, biochemical, flow cytometry, MLPCN library; multiplex microsphere protease substrate cleavage; inhibition, % at 10 µM; actives 0.17% (n = 360,000); AID 588499, 2011; also: plate controls were buffer without enzyme for full effect and enzyme alone for no effect
Anthrax LF prot: Bacillus anthracis LF protease inhibitors, primary screen, biochemical, multiplex microsphere, MLPCN library; actives 0.12% (n = 360,000); inhibition, % at 10 µM; multiplex microsphere protease cleavage assay; also: plate controls were buffer without enzyme for full effect and enzyme alone for no effect
* marks the source's active call; other numbers are inactive results. Hits are enriched below; roughly 4.1% of the tested compounds scored in any of these assays. Rule as the data show it, unless noted: active = inhibition above about 30%; inconclusive = no clear call, values can overlap the other calls; inactive = below that.

How did Cc1cc(C(=O)OCC(=O)N2CC(C)OC(C)C2)c(C)n1-c1ccccc1 (stereo not drawn) do in these assays?
BoNT-F LC inh: 0; Autofluor counter: 8756; MazEF act: 4; BoNT-A LC inh2: -1; Anthrax LF prot: -13

What do the screens show for `Cc1ccc(S(=O)(=O)Nc2nc3ccccc3nc2N2CCN(c3ccccc3F)CC2)cc1`?
BoNT-F LC inh: inconclusive; Autofluor counter: 4246; MazEF act: -13; VHR inh abs: 50*; BoNT-A LC inh2: 0; Anthrax LF prot: -2

What do the screens show for `CCOc1ccc(S(=O)(=O)NN)cc1`?
BoNT-F LC inh: -2; Autofluor counter: 3874; MazEF act: 50*; VHR inh abs: 7; BoNT-A LC inh2: 0; Anthrax LF prot: -3

What do the screens show for `Cc1cccc(-c2nc(=S)c3c(n2Cc2ccco2)CCCC3)c1`?
BoNT-F LC inh: 1; Autofluor counter: 22703*; MazEF act: 2; VHR inh abs: 16; BoNT-A LC inh2: 3; Anthrax LF prot: -10

How did CCOc1cc(C2C(C(=O)OC)=CN(Cc3ccc(Cl)cc3)C=C2C(=O)OC)ccc1O do in these assays?
BoNT-F LC inh: 48*; Autofluor counter: 3776; MazEF act: 2; VHR inh abs: 15; BoNT-A LC inh2: 4; Anthrax LF prot: -8

What do the screens show for `S=C(NCc1cccs1)Nc1cccc(Cl)c1`?
BoNT-F LC inh: -14; Autofluor counter: 18567*; MazEF act: -5; VHR inh abs: -1; BoNT-A LC inh2: -11; Anthrax LF prot: -6

Results for Cc1c(C(=O)Nc2ccncc2)oc2ccccc12 ?
BoNT-F LC inh: -4; Autofluor counter: 5119; MazEF act: 1; VHR inh abs: -16; BoNT-A LC inh2: 0; Anthrax LF prot: -7

What do the screens show for `CCOC1=C2CN(S(=O)(=O)c3ccc(C)cc3)[C@@H](c3ccccc3)C[C@H]2[C@H]2C(=O)N(c3ccccc3)C(=O)[C@H]2C1`?
BoNT-F LC inh: -3; Autofluor counter: 6194; BoNT-A LC inh2: 1; Anthrax LF prot: -3

Results for Cc1ccc(CNC(=O)CSc2nc3ccccc3c(=O)n2CC2CCCO2)cc1 (stereo not drawn) ?
BoNT-F LC inh: -10; Autofluor counter: 6188; MazEF act: 5; BoNT-A LC inh2: -1; Anthrax LF prot: -1

How did N#C/C(=C/c1ccc(N2CCCCC2)o1)C(=O)Nc1ccc(Cl)cc1 do in these assays?
BoNT-F LC inh: 36*; Autofluor counter: 17947*; MazEF act: -323; VHR inh abs: -22; BoNT-A LC inh2: -1; Anthrax LF prot: -1

How did Nc1nc2ncccc2cc1C(=O)NC1CCCCC1 do in these assays?
BoNT-F LC inh: 6; Autofluor counter: 5751; BoNT-A LC inh2: 1; Anthrax LF prot: 3

What do the screens show for `Cc1noc(C)c1C(=O)Nc1sc2c(c1C(N)=O)CCCCC2`?
BoNT-F LC inh: -2; Autofluor counter: 22480*; MazEF act: -15; VHR inh abs: -16; BoNT-A LC inh2: 0; Anthrax LF prot: -2

Results for Cc1cccc(C)c1NC(=O)CS(=O)CC(=O)Nc1ccc(N2CCOCC2)cc1 (stereo not drawn) ?
BoNT-F LC inh: -1; Autofluor counter: 4312; MazEF act: 5; VHR inh abs: 23; BoNT-A LC inh2: -1; Anthrax LF prot: -5

How did Cc1cc(C)n(-c2nc3ccccc3nc2N2CCC(C)CC2)n1 do in these assays?
BoNT-F LC inh: 5; Autofluor counter: 22810*; MazEF act: 3; VHR inh abs: 10; BoNT-A LC inh2: inconclusive; Anthrax LF prot: 14

What do the screens show for `CCCCN(CCCC)CCCNC(=O)CC1Oc2ccc(C)cc2NC1=O` (stereo not drawn)?
BoNT-F LC inh: -6; Autofluor counter: 23832*; MazEF act: 1; VHR inh abs: 6; BoNT-A LC inh2: -5; Anthrax LF prot: -2

How did O=C(c1nc2ccc(Cl)cn2c1CN1CCC[C@H]1CO)N1CCc2ccccc2C1 do in these assays?
BoNT-F LC inh: 12; Autofluor counter: 3382; MazEF act: -29; BoNT-A LC inh2: 1; Anthrax LF prot: -1

How did CCCCn1ccnc1C do in these assays?
BoNT-F LC inh: inconclusive; Autofluor counter: 3930; MazEF act: 3; VHR inh abs: 58*; BoNT-A LC inh2: 0; Anthrax LF prot: 1

Screening data: PubChem, several laboratories
